Measurements taken from the supplement of paper PMC11001985.

Compound: C#CCNC(=O)CCSSCCC(=O)NCCc1ccc(C=O)c(C=O)c1
Test: lysine labeling ratio R10:1 (500 µM / 50 µM probe), SILAC-ABPP in living cells; higher = lower intrinsic lysine reactivity toward the probe, active = 2 or less
Conditions: HeLa; probe concentrations 500 vs 50 µM
In short: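 In PBS at room temperature, living HeLa cells grown with SILAC light or heavy labels were treated with 50 µM or 500 µM of an alkyne-tagged, disulfide-linked lysine probe, with label swaps in both directions. Analysis was by LC-MS/MS on a TIMS-TOF Pro after click to biotin-azide, neutravidin capture and DTT release. For each lysine, R is the median across forward and reverse replicates of the filtered median high-probe/low-probe MS1 peptide ratio, capped at 20.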

Chain of UniProt Q9P0L0 (Q9P0L0 whole entry): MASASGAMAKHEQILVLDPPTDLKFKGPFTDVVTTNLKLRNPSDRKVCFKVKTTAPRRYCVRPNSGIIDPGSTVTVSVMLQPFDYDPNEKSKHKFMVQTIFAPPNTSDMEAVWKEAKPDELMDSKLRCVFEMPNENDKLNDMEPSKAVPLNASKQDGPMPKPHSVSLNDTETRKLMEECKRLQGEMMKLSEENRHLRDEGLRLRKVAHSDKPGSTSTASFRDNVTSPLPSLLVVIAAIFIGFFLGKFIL
Chain of UniProt Q9UHA4 (Q9UHA4 whole entry): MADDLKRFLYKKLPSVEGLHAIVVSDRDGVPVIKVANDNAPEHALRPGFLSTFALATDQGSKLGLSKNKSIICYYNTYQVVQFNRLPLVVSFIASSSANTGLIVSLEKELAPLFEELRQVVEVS
Chain of UniProt Q08J23 (Q08J23 whole entry): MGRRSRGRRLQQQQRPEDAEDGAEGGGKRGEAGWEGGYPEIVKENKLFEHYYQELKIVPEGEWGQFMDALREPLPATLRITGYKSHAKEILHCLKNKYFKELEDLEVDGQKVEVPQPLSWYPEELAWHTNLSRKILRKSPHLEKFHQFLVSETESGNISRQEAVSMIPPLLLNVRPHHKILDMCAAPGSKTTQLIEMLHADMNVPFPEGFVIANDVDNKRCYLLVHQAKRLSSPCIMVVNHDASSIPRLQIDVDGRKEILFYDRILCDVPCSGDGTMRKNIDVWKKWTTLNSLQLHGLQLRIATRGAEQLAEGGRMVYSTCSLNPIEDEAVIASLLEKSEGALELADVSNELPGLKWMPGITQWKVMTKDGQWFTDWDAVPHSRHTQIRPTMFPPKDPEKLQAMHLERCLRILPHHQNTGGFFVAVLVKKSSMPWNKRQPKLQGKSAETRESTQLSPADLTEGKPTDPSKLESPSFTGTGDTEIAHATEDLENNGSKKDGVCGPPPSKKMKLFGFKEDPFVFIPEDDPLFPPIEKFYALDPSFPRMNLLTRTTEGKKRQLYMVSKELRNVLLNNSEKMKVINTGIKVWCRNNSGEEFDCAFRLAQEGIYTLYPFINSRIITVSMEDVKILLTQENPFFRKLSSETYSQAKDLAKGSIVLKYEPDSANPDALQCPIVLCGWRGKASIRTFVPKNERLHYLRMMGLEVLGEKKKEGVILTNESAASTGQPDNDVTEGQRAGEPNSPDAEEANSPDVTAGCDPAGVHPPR
Chain of UniProt Q9HB71 (Q9HB71 whole entry): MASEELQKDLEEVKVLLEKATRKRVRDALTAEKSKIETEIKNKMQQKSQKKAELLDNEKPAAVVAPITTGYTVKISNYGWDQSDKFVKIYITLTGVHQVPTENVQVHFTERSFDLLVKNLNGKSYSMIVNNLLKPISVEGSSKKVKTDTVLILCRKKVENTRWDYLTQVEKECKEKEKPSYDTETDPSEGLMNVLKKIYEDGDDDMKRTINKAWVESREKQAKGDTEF
Chain of UniProt O75369 (O75369 whole entry): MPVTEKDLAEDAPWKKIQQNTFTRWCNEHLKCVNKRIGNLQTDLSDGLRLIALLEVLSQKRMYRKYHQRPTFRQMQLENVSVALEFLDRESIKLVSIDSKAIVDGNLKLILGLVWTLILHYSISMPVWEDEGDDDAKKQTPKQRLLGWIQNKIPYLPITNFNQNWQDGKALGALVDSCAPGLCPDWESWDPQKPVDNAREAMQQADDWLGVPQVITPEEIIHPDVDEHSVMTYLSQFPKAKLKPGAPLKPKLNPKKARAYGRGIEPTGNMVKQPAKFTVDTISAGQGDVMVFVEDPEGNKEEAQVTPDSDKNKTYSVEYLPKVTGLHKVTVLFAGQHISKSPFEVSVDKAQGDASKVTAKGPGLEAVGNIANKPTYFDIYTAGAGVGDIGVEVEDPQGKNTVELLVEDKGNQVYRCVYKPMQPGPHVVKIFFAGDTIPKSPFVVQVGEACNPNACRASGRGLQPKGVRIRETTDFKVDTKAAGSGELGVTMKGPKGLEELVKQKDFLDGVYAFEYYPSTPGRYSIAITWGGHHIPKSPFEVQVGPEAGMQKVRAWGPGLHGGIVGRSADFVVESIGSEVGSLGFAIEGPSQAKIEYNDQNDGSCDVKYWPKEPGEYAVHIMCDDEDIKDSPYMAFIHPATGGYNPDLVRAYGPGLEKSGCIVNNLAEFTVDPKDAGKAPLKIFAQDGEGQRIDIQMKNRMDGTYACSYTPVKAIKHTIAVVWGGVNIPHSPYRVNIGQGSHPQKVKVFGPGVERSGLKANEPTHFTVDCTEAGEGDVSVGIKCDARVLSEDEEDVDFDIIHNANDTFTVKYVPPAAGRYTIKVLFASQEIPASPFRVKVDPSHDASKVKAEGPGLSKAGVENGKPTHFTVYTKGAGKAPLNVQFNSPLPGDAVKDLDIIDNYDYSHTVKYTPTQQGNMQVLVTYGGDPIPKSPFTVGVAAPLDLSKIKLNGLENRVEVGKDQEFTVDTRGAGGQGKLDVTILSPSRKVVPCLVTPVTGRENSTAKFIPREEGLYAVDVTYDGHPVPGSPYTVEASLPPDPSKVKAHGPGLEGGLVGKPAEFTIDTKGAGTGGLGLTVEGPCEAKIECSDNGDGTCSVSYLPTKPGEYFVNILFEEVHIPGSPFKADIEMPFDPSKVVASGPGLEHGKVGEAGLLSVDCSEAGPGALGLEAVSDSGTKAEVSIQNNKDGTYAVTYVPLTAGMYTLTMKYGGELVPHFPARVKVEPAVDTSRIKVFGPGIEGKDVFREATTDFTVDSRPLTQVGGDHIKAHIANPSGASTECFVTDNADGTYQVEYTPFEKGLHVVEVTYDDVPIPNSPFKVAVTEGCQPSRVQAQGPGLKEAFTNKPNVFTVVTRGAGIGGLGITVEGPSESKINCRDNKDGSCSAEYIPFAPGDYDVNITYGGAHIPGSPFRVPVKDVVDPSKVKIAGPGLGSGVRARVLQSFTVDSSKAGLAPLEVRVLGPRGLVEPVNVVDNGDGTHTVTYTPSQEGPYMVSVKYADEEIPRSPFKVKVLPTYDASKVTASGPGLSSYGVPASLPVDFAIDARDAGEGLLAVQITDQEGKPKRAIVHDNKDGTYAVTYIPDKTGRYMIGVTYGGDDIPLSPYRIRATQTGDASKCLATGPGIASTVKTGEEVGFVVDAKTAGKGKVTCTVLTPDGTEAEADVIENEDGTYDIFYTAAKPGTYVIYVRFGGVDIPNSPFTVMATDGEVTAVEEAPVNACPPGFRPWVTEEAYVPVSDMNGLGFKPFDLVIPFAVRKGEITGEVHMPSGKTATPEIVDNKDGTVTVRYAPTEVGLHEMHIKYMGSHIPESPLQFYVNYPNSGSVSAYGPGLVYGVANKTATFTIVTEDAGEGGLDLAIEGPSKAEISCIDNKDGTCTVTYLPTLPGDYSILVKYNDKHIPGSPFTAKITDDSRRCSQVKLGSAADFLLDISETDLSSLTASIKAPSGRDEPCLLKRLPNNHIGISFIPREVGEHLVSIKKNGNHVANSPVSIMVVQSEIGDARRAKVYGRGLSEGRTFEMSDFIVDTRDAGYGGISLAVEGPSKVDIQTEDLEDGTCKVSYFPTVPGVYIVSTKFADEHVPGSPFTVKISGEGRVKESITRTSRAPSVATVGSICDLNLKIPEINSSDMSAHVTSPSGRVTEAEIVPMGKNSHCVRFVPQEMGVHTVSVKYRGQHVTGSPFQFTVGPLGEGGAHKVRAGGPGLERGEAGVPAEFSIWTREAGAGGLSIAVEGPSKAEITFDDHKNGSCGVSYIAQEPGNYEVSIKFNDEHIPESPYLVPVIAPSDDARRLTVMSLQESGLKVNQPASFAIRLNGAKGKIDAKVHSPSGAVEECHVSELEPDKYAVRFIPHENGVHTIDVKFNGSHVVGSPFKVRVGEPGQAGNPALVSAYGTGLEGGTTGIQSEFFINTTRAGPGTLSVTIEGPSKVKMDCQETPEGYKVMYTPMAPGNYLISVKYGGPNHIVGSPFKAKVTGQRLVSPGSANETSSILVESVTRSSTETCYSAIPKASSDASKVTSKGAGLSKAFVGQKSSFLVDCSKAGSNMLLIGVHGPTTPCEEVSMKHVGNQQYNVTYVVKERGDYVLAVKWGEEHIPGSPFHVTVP
Chain of UniProt Q02790 (Q02790 whole entry): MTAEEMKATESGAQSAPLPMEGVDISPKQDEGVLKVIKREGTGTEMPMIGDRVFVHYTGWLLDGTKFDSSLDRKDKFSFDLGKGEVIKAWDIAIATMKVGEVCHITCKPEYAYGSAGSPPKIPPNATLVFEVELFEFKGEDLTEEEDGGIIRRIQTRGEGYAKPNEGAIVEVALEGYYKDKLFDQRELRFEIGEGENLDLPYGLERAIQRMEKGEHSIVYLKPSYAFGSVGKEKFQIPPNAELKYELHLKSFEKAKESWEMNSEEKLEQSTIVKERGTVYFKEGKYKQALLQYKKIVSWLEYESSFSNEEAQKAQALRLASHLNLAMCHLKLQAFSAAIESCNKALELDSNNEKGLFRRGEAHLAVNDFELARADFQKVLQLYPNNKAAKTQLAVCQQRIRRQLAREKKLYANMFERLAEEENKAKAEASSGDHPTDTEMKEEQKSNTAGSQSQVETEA
Chain of UniProt Q07065 (Q07065 whole entry): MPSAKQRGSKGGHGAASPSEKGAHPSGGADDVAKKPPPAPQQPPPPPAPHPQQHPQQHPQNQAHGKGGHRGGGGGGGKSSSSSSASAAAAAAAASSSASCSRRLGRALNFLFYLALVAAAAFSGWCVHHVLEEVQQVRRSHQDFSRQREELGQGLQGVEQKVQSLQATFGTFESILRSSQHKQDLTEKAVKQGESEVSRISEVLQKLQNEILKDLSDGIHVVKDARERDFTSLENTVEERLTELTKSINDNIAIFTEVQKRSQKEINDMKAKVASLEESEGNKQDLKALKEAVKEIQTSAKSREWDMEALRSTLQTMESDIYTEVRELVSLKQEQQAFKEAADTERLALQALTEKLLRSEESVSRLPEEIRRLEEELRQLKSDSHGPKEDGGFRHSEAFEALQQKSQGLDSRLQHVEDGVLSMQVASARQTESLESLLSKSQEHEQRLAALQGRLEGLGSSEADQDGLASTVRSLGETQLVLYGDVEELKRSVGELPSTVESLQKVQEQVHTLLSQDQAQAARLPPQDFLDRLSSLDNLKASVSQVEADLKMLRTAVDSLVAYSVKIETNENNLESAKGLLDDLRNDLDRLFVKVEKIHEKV

Lysine labeling ratio R10:1, inactive:
UniProt P62829 (lysine site: K13) 5.2, FKBP4 (lysine site: K274) (UniProt Q02790) 2.78, UniProt Q15149 (lysine site: K1573) 2.01, CKAP4 (lysine site: K301) (UniProt Q07065) 2.85, UniProt Q9UHA4 (lysine site: K12) 3.79, HNRNPM (lysine site: K69) (UniProt P52272) 3.38, HSPA9 (lysine site: K394) (UniProt P38646) 3.32, UniProt P62913 (lysine site: K67) 3.62, RPS3 (lysine site: K62) (UniProt P23396) 3.22, UniProt P62263 (lysine site: K106) 5.29, NSUN2 (lysine site: K28) (UniProt Q08J23) 2.49, RPS3 (lysine site: K75) (UniProt P23396) 2.68

Lysine labeling ratio R10:1, active:
VAPA (lysine site: K180) (UniProt Q9P0L0) 1.96, FLNB (lysine site: K960) (UniProt O75369) 1.54, TGFBR3 (lysine site: K314) (UniProt Q03167) 1.51, UniProt P61513 (lysine site: K13) 1.64, CACYBP (lysine site: K223) (UniProt Q9HB71) 1.74
